Assay results published in PubChem BioAssay AID624330 (Southern Research Specialized Biocontainment Screening …, 2012).
Among all 340,000 compounds or so, about 2,100 (0.62%) were called active.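 Rule for the calls: active = first-screen hits whose inhibition reached a set limit at any dose in the follow-up dose series; inconclusive = inhibition above the set first-screen limit but never retested; inactive = the rest.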 These entries were drawn from the full list. Measured potencies and affinities stand elsewhere.

Target: Rac GTPase-activating protein 1 (Homo sapiens) (UniProt Q9H0H5)
Test: blockers of MgcRacGAP-driven Rac1 GTP hydrolysis – biochemical, ADP Hunter fluorescence, primary and confirmatory, confirmation (AID 624330);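 note: fluorescence reports GDP produced by GAP-driven GTP hydrolysis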
Settings: MgcRacGAP-stimulated Rac1 GTP hydrolysis, at 30 µM, hits give high values, GST-tagged Rac1 F28L mutant substrate

Rac GTPase-activating protein 1 (Homo sapiens), sequence (Q9H0H5 whole entry, looked up): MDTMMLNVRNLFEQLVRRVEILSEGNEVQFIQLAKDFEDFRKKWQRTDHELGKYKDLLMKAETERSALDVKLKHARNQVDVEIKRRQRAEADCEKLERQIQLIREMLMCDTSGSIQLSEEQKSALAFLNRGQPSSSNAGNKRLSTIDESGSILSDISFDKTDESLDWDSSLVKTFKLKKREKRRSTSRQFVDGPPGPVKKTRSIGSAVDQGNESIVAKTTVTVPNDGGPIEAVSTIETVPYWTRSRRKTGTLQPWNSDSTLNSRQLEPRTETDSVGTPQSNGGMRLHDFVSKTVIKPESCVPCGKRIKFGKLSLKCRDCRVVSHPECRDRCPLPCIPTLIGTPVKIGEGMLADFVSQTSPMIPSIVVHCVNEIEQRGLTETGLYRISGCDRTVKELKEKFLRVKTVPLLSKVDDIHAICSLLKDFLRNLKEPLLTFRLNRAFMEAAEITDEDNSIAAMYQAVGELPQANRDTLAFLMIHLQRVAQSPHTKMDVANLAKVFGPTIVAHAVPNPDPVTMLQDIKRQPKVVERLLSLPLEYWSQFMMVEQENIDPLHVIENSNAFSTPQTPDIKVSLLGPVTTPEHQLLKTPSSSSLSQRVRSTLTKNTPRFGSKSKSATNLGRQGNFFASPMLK

inhibition, inactive:
Cn1c(-c2ccccc2)c(C(=O)CCl)c2ccccc21 -6.3%, Cn1c(-c2ccccc2)c(C(=O)CC#N)c2ccccc21 5.99%, COc1ccc(-c2cc(C(=O)Nc3ccc(S(N)(=O)=O)cc3)c3ccccc3n2)cc1OC -3.78%, CCOc1ccc2nc(-c3ccc(OC)c(OC)c3)cc(C(=O)O)c2c1 11.1%, COc1ccc(-c2cc(C(=O)Nc3ccc(C(N)=O)cc3)c3ccccc3n2)cc1OC 12.9%, COc1cc(-c2cc(C(=O)O)c3cc4ccccc4cc3n2)cc(OC)c1OC 11.4%, O=C(Nc1ccc(NC(=O)C2CC2)cn1)c1ccccc1 9.99%, COc1ccccc1-c1noc(-c2ccccc2C(=O)NCc2ccco2)n1 4.73%, Cc1ccc(C)n1CCN1CCN(S(=O)(=O)c2ccc(F)cc2F)CC1 4.22%, S=c1[nH]nc(-c2ccco2)n1/N=C/c1c(Cl)cccc1Cl 8.7%, S=c1[nH]nc(-c2ccco2)n1/N=C/c1ccccc1Cl 14.4%, S=c1[nH]nc(-c2ccco2)n1/N=C/c1ccc(Cl)c(Cl)c1 7.47%, S=c1[nH]nc(-c2ccco2)n1/N=C/c1cccc(Cl)c1 12%, COc1cccc(NC(=O)CN(C)C(=O)CSc2nc3ccccc3s2)c1 -3.45%, CCOc1ccc(N2C(=O)CC(NCCc3ccc(S(N)(=O)=O)cc3)C2=O)cc1 (configuration not stated) 9.91%, O=C(O)[C@H]1CCCC[C@H]1C(=O)Nc1ccc(S(=O)(=O)N2CCCCC2)cc1 6.35%, CCOc1ccc(/C=N/NC(=O)c2ccc(Cn3cc(Br)cn3)o2)cc1 -8.44%, CC(=O)C(=Nc1ccc(Cl)cc1Cl)NNc1cccc(Cl)c1 22.6%, COC(=O)c1ccccc1OCCN1CCCCCC1 24.5%, CCN1CCN(Cc2ccc(OCc3ccccc3)c(OC)c2)CC1 14.4%, CC1CC(C)CN(CCOc2cccc(Cl)c2Cl)C1 (configuration not stated) 18.8%, c1ccc(Oc2cccc(OCCCCN3CCCC3)c2)cc1 18.1%, Clc1cccc(OCCCN2CCCC2)c1Cl 19%, CC1CN(CCOc2cccc(Oc3ccccc3)c2)CC(C)O1 (configuration not stated) 19.8%, CCOc1ccccc1OCCN1CCC(Cc2ccccc2)CC1 11.1%, CCC(=O)c1ccccc1OCCCN1CCC(Cc2ccccc2)CC1 16.5%, CCc1ccc(/C([O-])=C(/C(=S)NCCN2CCOCC2)[n+]2ccccc2)cc1 -2.62%
